LASV entry inh = inhibitors of Lassa virus binding or cell entry | Lassa virus pseudotype entry inhibition, cell reporter | Potency, µM (doses to about 37.9 µM), for inactives: top-dose activity change, negative = inhibition, most hits filed as inhibitors | 300,000 compounds, 1.2% hits; calls by dose curve; tested in HEK293 cells; note: potency is the fitted concentration of half-maximal effect; nearly all actives have a fitted effect of over 50% in size
HCMV inh = blocks human cytomegalovirus replication; HFF cells, HCMV-luciferase reporter, 72 h; stronger effect = lower value; activity change, negative = inhibition, % at 57.5 µM; 410,000 compounds, 4.5% hits; AID 1259415; in the data active = activity change below about -60%; inconclusive = no clear call, values can overlap the other calls; inactive = above about -39%
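Two compound doses tested in HFFs infected with HCMV-luciferase, MOI 1 PFU/cell, 72 h at 37C. Lysate luminescence read with OneGlo; data normalized against buffer-only and 10uM Salinomycin inhibitor controls.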
Pf growth 96h = P. falciparum growth inhibition at 96 hours. P. falciparum luciferase reporter growth, 96 h. Potency, µM (highest dose often 28.7 µM), for the others: top-dose activity change, negative = inhibition, most hits filed as inhibitors. 320,000 compounds, 6.9% hits; note: potency is the fitted concentration of half-maximal effect
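96 h incubation, 37 C, 5% CO2, of luciferase-reporter P. falciparum-infected RBCs (2% hematocrit, 0.05% parasitemia final) with test compounds; endpoint luminescence.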
HCV inh = HCV inhibition. Huh7.5.1 HCVcc-Cre infection, luciferase reporter, 44 h. Potency, µM (series often up to 41.8 µM), inactives show at the top dose activity change, negative = inhibition, hits mostly inhibitors. 340,000 compounds, 3.4% hits. AID 651820; note: potency is the fitted concentration of half-maximal effect
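HCVcc-Cre virus at an moi near 0.5 was added right after compound to cells cultured 4 h from seeding (1,000 cells/well). Luciferase activity was determined 44 h later, 15 min after substrate addition at RT.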
MARV entry inh = blocks Marburg virus binding to or entry into cells. Marburg virus pseudotyped entry inhibition, cell reporter. Potency, µM (titrated, usually from 37.8 µM), for the others: at the top dose activity change, negative = inhibition, actives largely listed as inhibitors. 300,000 compounds, 1.8% hits. AID 540276; calls by dose curve; tested in HEK293 cells; note: potency is the fitted concentration of half-maximal effect
Pf growth 48h = inhibits P. falciparum growth in the first generation, 48 h | P. falciparum luciferase growth in erythrocytes, 48 h | Potency, µM (series often up to 28.7 µM), without a hit: at the highest dose activity change, negative = inhibition, actives largely listed as inhibitors | 310,000 compounds, 5.9% hits | AID 504832; note: potency is the fitted concentration of half-maximal effect
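Luciferase-expressing parasites in RBCs, 2% Hct / 0.1% parasitemia final; RPMI 1640 + 0.5% Albumax; 37 C, 5% CO2, one generation; luminescence read-out, lower signal = inhibition.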
* = called active by the depositor; u = inconclusive; x = no result given; [ ] = another dose, or the depositor's remark. This is a sample that favours compounds with a hit; in the whole collection about 14% have one here. Unless noted, calls come from the whole dose curve; as a rule, active = well fitted inhibition curve with a large enough effect; inconclusive = small, poorly fitted or top-dose-only effect, or another doubt; inactive = no such curve, though single readings can be large or run the other way. % is set by controls: 0 for no effect and ±100 for the full control effect.

SMILES | LASV entry inh | HCMV inh | Pf growth 96h | HCV inh | MARV entry inh | Pf growth 48h
COC(=O)C1=C(c2ccc(-c3ccccc3)c(F)c2)C[C@@H]2CC[C@H]1N2C(=O)NCCOc1ccccc1Cl | x | 88 | u | 14µM* | x | 10µM*
CC(=O)n1cc([C@@H]2C=C(C(=O)Nc3ccccc3)O[C@H](OCCCCO)C2)c2ccccc21 | x | 65 | u | u | x | u
CNc1nc(-c2ccccn2)nnc1-c1ccccc1 | u | -105* | u | u | u | x
COC(=O)c1ccc(CSc2nnc(-c3ccncc3)o2)o1 | 2% | 14 | x | 31% | 11% | 20%
CC(=O)N1CCN(c2ccc(NC(=O)c3ccc([N+](=O)[O-])cc3Cl)cc2)CC1 | 27%[46.1 µM] | -16 | -17% | 11% | u | 0%
Oc1ccc(/C=N/n2cc(-c3ccccc3)[nH]c2=S)cc1 | x | 12 | u | -26% | x | u
O=S(=O)(c1ccc(Cl)cc1Cl)N1CCCC1c1cccnc1 (centres undefined) | -3% | -27 | u | -9% | 15%[46.1 µM] | u
COc1ccc(CC(C)Nc2cccc(F)c2)cc1 (centres undefined) | x | u | 1% | 0% | x | 40%
CCN(CC)CCn1c(-c2ccc(C)cc2)nc(=S)c2c1CC(C)(C)OC2 | 6% | -25 | u | 5% | -5% | -10%
Cc1cc(N/N=C(/CCC(=O)O)C(=O)O)nc2ccccc12 | -12% | -8 | 1% | 11% | 1%[46.1 µM] | 0%
c1ccc(-c2cn(-c3ccccc3)c3ncnc(N4CCCCC4)c23)cc1 | u | 12 | 0% | u | u | -34%
COc1cccc(CSc2nc3ccccc3cc2C=O)c1 | u | -100* | 35% | 2% | u | 26%
CC(CN1CCOCC1)C(=O)O (centres undefined) | 6% | 17 | 9.3µM* | 10% | 16% | -25%
Cc1nc2ncccn2c1-c1csc(Nc2ccccc2)n1 | -12% | 42 | 6% | 11µM* | u | 3.3µM*
CCCc1nc(SCC(=O)N2c3ccccc3CC2C)c2c(C)c(C)sc2n1 (centres undefined) | u | u | u | u | 9.2µM* | u
COC(=O)C1=C(c2c(C)noc2C)C[C@@H]2CC[C@H]1N2C(=O)NC1CCCCC1 | x | 2 | 30% | 2% | x | 39%
CCOC(=O)c1c(C)[nH]c(C)c1C(=O)CSc1nc2ccccc2c(=O)n1-c1ccccc1C | u | u | u | u | u | 10µM*
CN(CC(=O)NCCC1=CCCCC1)S(=O)(=O)c1ccc2c(c1)CCC(=O)N2 | x | 10 | 3.3µM* | -9% | 0% | u
O=c1c2ccccc2nc(N/N=C/c2ccc(O)cc2)n1O | -1% | 9 | 3% | -4% | -21% | u
Cc1ccc(NC(=O)C(C)Sc2nc(-c3ccccc3)c(C#N)c(=O)[nH]2)c(C)c1 (centres undefined) | 0%[46.1 µM] | 16 | x | x | 0%[46.1 µM] | x
Cc1nc2ncccn2c1-c1csc(Nc2ccc(N(C)C)cc2)n1 | -3% | -65* | u | -22% | u | u
CCN(CC)S(=O)(=O)c1ccc2oc(C(=O)N3CCCCCC3)c(C)c2c1 | u | -7 | -5% | -12% | -33%[46.1 µM] | 13µM*
CCn1c(-c2ccccn2)nc2cc(S(=O)(=O)N(C)C)ccc21 | -10% | -7 | 43% | 12% | 1% | 46%
Cc1ccc2[nH]c(C)c(CCNC(=O)c3cc4cc(Br)ccc4oc3=O)c2c1 | 11%[46.1 µM] | -4 | x | x | -3%[46.1 µM] | x
O=C(NC1CCCCC1)c1cccc(S(=O)(=O)N2CCCCC2)c1 | 4%[46.1 µM] | u | 4.1µM* | 0% | 3%[46.1 µM] | 9%
SMILES | LASV entry inh | HCMV inh | Pf growth 96h | HCV inh | MARV entry inh | Pf growth 48h
Cc1ccc(C)c2sc(N3CCN(C(=O)C(C)(C)C)CC3)nc12 | -3%[46.1 µM] | -8 | x | x | x | x
O=C(CSc1nc2c(oc3ccccc32)c(=O)n1Cc1ccco1)Nc1ccccc1Cl | x | 9 | x | x | -7%[46.1 µM] | x
CCCNC(=O)N1[C@H]2CC[C@@H]1C(C(=O)OC)=C(c1ccc(Cl)c(C(F)(F)F)c1)C2 | x | -21 | u | -7% | x | u
C=CC[C@@H](CC(=O)N[C@@H](CO)Cc1ccccc1)C(=O)NC[C@@H](OC(=O)[C@@H](CC=C)Cc1ccc(F)cc1)c1ccccc1 | x | 1 | x | -1% | x | x
O=C(c1ccccc1OCc1ccc(Cl)cc1)N1CCN(c2ccccn2)CC1 | -5% | -34 | 0% | -29% | u | u
C=CC[C@@H](Cc1ccc(F)cc1)C(=O)OC[C@@H]1CCCN1C(=O)[C@H](CC=C)CC(=O)N(CCO)Cc1ccccc1 | x | -36 | x | 1.4µM* | x | x
COc1ccc(-n2c(=O)c3sc4ccccc4c3n(CC(=O)NC3CCCCC3)c2=O)cc1 | 1%[46.1 µM] | -5 | x | x | -26%[46.1 µM] | x
CC(C)N(C(=O)[C@H]1C[C@H](CC(=O)NCC23CC4CC(CC(C4)C2)C3)C(=O)N2CCc3c([nH]c4ccc(Cl)cc34)[C@]12C)C(C)C | x | -16 | x | 16µM* | x | x
Cc1ccc([C@@H]2C[C@H]3[C@@H](CN2S(=O)(=O)c2ccc(C)cc2)C(=O)C[C@@H](c2ccccc2F)N3S(=O)(=O)c2ccc(C)cc2)cc1 | x | -14 | x | x | x | x
O=C(OCC(=O)N1CCN(C(=O)c2ccco2)CC1)c1cn(-c2ccccc2)nc1-c1ccccc1 | u | 7 | -7% | 2.8µM* | -19% | u
Clc1ccc(CN2C3=NCCCN3c3ccccc32)cc1Cl | u | -84* | -8% | u | u | u
Cc1ccc(C2CC(c3ccccc3OC(F)F)Nc3ncnn32)cc1 (centres undefined) | -12% | -26 | x | 2% | 29% | 12µM*
CN1CCN(c2cc(-c3cc(O)c4ncccc4c3)ccn2)CC1 | x | -89* | u | x | x | 12µM*
CN1CCc2c(c3ccccc3n2C)C1 | 2% | -7 | u | -16% | u | 46%
COc1ccccc1NC(=S)Nc1ccccc1F | 2% | -15 | 38% | -13% | 6% | 16%
Cc1ccccc1C(=O)Nc1ccnn1C1CCN(C(C)Cc2ccccc2F)CC1 (centres undefined) | x | -13 | u | 10µM* | x | u
Cc1oc(-c2ccccc2Cl)nc1CN1CCCCC1c1cccnc1 (centres undefined) | x | 9 | u | -16% | x | 12µM*
O=C1c2ccccc2[C@@H]2C[C@@H](O)[C@H](Nc3cccc(Cl)n3)CCN12 | x | -26 | x | -17% | x | x
CC(NC(=O)c1ccc2nc(CCc3ccccc3)oc2c1)c1ccccc1 (centres undefined) | -8%[46.1 µM] | 20 | x | x | x | x
COc1ccccc1CNc1nc(-c2ccco2)nn1S(=O)(=O)c1ccc2ccccc2c1 | 20%[46.1 µM] | 2 | x | x | 2%[46.1 µM] | x
COC(=O)c1cc(S(=O)(=O)N2CCC(c3ccccc3)C2)c[nH]1 (centres undefined) | x | -38 | -14% | 11µM* | x | 30%
Cc1ccc(OCCNc2cc(N3CCN(CCO)CC3)ccc2[N+](=O)[O-])cc1C | u | -15 | -20% | 10µM* | u | u

Bioassay records (PubChem BioAssay)
